Inconclusive results are not listed. A call without a number means that no potency is given here. The source made the active and inactive calls. Unless noted, the call rests on the fitted dose curve; in most records, active means well fitted curve in the direction sought with a large enough effect in the repeat runs; inconclusive means weak or mixed curves; inactive means no such curve, though single readings can be large; an effect the other way counts as inactive or inconclusive.
Tests used:
[1] = A CellTox Green Cytotoxicity Assay to monitor cytotoxicity in HepG2 cells - 8 hour (AID 1224890); further: nearly all actives have a fitted effect of over 45% in size; further: potency means the concentration at half of the fitted maximal effect
Outline: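 HepG2, 600 cells/well premixed w/ CellTox Green; 5 h settle, 37 C/5% CO2; pintool cpd add (DMSO); 37 C, 40 h; fluorescence read at 0, 8, 16, 24, 32, 40 h.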

[2] = qHTS assay to identify small molecule antagonists of the estrogen receptor alpha (ER-alpha) signaling pathway using the BG1 cell line in the presence of 0.1 nM 17-beta-estradiol - cell viability counter screen (AID 1259241); further: nearly all actives have a fitted effect of over 40% in size; further: potency means the concentration at half of the fitted maximal effect
Outline: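 Following 5 days in phenol red-free medium with charcoal-stripped serum, VM7Luc4E2 cells received test compounds alongside 0.1 nM 17beta-estradiol (final) at 37C for 22 hr. Live cells were then quantified via protease-substrate fluorescence.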

[3] = qHTS assay to identify small molecule antagonists of the androgen receptor (AR) signaling pathway using the MDA cell line in the presence of 0.5 nM R1881 - cell viability counter screen (AID 1259242); further: nearly all actives have a fitted effect of over 45% in size; further: potency means the concentration at half of the fitted maximal effect
Outline: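 Live-cell protease fluorescence, CellTiter-Fluor, 30 min at 37C. Cells: MDA-kb2, 3,000/well, preincubated 5 hr. Compounds plus 0.5 nM R1881 final, 16 hr, 37C, 0% CO2.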

[4] = qHTS assay to identify small molecule HDAC inhibitors (AID 1259364); further: potency means the concentration at half of the fitted maximal effect;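 further: wild-type HCT-116 cells with endogenous class I/II HDAC activity; nearly all actives have a fitted effect of over 45% in size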
Outline: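 HCT-116 (wild type), 1,500 cells/well, overnight; compound 2 hr 37C 5% CO2; HDAC-Glo I/II reagent 30 min RT; luminescence readout.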

[5] = qHTS assay to identify small molecule HDAC inhibitors - cell viability counter screen (AID 1259365); further: nearly all actives have a fitted effect of over 50% in size; further: potency means the concentration at half of the fitted maximal effect
Outline: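 HCT-116 wild-type, overnight attachment; 2hr drug exposure, 37C; CellTiter-Glo luminescent ATP readout after 30min RT.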

[6] = qHTS assay to identify small molecule agonists of the sonic hedgehog signaling (Shh) pathway - cell viability counter screen (AID 1259366); further: nearly all actives have a fitted effect of over 50% in size; further: potency means the concentration at half of the fitted maximal effect
Outline: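 Compounds in DMSO were pin-transferred onto 3T3 Gli1-Luc cells that had settled 4hr; plates then stood 24hr at 37C and 5% CO2. One hour before the end, CellTiter-Fluor was added and fluorescence recorded.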

[7] = qHTS assay to identify small molecule antagonists of the sonic hedgehog signaling (Shh) pathway - cell viability counter screen (AID 1259367); further: nearly all actives have a fitted effect of over 55% in size; further: potency means the concentration at half of the fitted maximal effect
Outline: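 Tox21 library chemicals were tested on a Gli1-Luc NIH/3T3 clone (2,000 cells/well) stimulated by conditioned medium; viability was quantified as fluorescence from CellTiter-Fluor reagent added at 23 hr.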

[8] = qHTS assay to identify small molecule agonists of the sonic hedgehog signaling (Shh) pathway (AID 1259368; calls by dose curve;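 further: NIH/3T3-derived 3T3Gli1-Luc cells carrying a stable Gli1-driven firefly luciferase reporter; series mostly up to about 92 µM; nearly all actives have a fitted effect of over 15% in size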)
Outline: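 Read-out: firefly luciferase luminescence from a Gli1 response element reporter stably integrated in NIH/3T3-derived 3T3Gli1-Luc cells, measured 30 min at room temperature after reagent addition. Compound exposure lasted 24 hr at 37 C, 5% CO2.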

[9] = qHTS assay to identify small molecule antagonists of the sonic hedgehog signaling (Shh) pathway (AID 1259369; calls by dose curve; further: nearly all actives have a fitted effect of over 45% in size; further: potency means the concentration at half of the fitted maximal effect)
Outline: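 Luminescence readout: firefly Luc under Gli1 response element in 3T3Gli1-Luc cells (NIH/3T3 clone). Antagonist mode, stimulation by conditioned medium; compound exposure 24hr at 37 C, 5% CO2.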

[10] = qHTS assay to identify small molecule agonists of the androgen receptor (AR) signaling pathway in the presence of an antagonist - cell viability counter screen (AID 1259379); further: nearly all actives have a fitted effect of over 25% in size; further: potency means the concentration at half of the fitted maximal effect
Outline: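 Viability counter screen: CellTiter-Fluor fluorescence, measured in the same wells as the luciferase read-out. MDA-kb2 cells, 3,000/well, with nilutamide at 3.0uM final and compounds at 15 concentrations, 16 hr at 37C, 0% CO2.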

[11] = qHTS assay to identify small molecule antagonists of the estrogen receptor beta (ER-beta) signaling pathway - cell viability counter screen (AID 1259382); further: series mostly up to about 92 µM; nearly all actives have a fitted effect of over 55% in size
Outline: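 Luminescent ATP read-out (CellTiter-Glo, 30 min, RT) taken in the same wells as the bla reporter assay. HEK293T ER-beta-UAS-bla cells in 2% charcoal-stripped FBS were exposed to compounds with 1nM E2 for 16 hr at 37C.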

[12] = biological target: Estrogen receptor (Homo sapiens) (UniProt P03372); assay: qHTS assay to identify small molecule agonists of the estrogen receptor alpha (ER-alpha) signaling pathway in the presence of an antagonist (AID 1259383; calls by dose curve; further: top concentration of the series differs between compounds; nearly all actives have a fitted effect of over 15% in size)
Sequence of Estrogen receptor (Homo sapiens) (P03372 whole entry, looked up): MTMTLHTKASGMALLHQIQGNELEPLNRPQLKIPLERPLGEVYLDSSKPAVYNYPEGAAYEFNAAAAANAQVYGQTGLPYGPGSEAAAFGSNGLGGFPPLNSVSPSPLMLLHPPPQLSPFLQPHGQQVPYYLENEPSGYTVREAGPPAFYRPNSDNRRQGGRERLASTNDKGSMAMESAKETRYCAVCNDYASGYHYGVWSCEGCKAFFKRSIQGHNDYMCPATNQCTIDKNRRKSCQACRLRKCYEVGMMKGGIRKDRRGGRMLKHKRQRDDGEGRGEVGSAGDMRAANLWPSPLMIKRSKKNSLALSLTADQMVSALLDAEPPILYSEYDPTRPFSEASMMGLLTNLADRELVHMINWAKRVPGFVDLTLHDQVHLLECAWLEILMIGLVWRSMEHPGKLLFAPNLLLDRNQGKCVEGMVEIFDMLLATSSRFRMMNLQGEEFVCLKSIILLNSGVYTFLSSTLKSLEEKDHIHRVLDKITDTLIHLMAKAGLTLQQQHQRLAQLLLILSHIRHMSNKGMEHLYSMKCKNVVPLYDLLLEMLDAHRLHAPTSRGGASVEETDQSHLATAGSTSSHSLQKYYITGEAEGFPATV
Outline: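 Luciferase luminescence (ONE-Glo, 30min at room temperature) measured in VM7Luc4E2 cells after 22hr compound exposure at 15 concentrations, with 10.0nM ICI-182,780 final present; cells express endogenous ER-alpha and carry four EREs upstream of luciferase.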

[13] = qHTS assay to identify small molecule agonists or antagonists of the thyroid stimulating hormone receptor (TSHR) signaling pathway - wild type cell line counter screen (AID 1259384; calls by dose curve)
Outline: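 Wild-type Hek293 cells, 800/well, 18 h at 37C, then compound with Ro20-1724 for 30 min RT. cAMP by HTRF (cAMP-d2/anti-cAMP cryptate), 1 h RT, fluorescence read. 15 concentrations, triplicates.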

[14] = qHTS assay to identify small molecule phospholipidosis (PLD) inducers (AID 1259344; active means well fitted curve in the direction sought with a large enough effect; an effect the other way counts as inactive or inconclusive)
Outline: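 Image-based: LipidTOX Red pit count/intensity per well and per cell; HepG2, 24 h compound at 37 C, PFA fixation, Hoechst counterstain.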

[15] = biological target: Estrogen receptor beta (Homo sapiens) (UniProt Q92731); assay: qHTS assay to identify small molecule agonists of the estrogen receptor beta (ER-beta) signaling pathway (AID 1259377; active means well fitted activation curve with a large enough effect in the signal ratio in the repeat runs, not every such curve was filed as active; the % refers to the signal ratio)
Sequence of Estrogen receptor beta (Homo sapiens) (Q92731 whole entry, looked up): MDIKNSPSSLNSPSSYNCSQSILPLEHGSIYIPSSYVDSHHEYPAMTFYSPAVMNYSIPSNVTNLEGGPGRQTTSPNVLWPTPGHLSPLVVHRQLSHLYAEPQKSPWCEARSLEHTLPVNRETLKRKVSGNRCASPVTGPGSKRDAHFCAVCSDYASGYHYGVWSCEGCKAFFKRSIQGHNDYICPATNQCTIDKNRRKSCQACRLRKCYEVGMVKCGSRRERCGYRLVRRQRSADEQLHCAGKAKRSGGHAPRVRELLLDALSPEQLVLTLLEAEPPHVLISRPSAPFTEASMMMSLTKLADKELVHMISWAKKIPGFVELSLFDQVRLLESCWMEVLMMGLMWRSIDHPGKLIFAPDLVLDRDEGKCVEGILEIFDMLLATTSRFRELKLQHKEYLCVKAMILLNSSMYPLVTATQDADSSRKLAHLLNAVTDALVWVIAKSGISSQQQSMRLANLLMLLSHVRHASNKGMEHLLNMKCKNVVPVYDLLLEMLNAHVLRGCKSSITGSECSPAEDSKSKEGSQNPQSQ
Outline: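 qHTS in ER-beta-UAS-bla HEK293T cells: 6 hr settling, then 16 hr compound at 37C, then LiveBLAzer substrate 2 h at RT before fluorescence reading.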

[16] = biological target: Estrogen receptor beta (Homo sapiens) (UniProt Q92731); assay: qHTS assay to identify small molecule antagonists of the estrogen receptor beta (ER-beta) signaling pathway (AID 1259378; active means well fitted inhibition curve with a large enough effect in the signal ratio in the repeat runs, not every such curve was filed as active; the % refers to the signal ratio)
Outline: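 ER-beta-UAS-bla HEK293T cells in 2% charcoal-stripped FBS medium treated with compound plus 1nM final 17-beta-estradiol for 16 hr at 37C. Beta-lactamase reporter read by FRET substrate fluorescence after 2 hours at room temperature.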

[17] = qHTS assay to identify small molecule agonists of the estrogen receptor beta (ER-beta) signaling pathway - cell viability counter screen (AID 1259380); further: nearly all actives have a fitted effect of over 30% in size; further: potency means the concentration at half of the fitted maximal effect
Outline: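 Luminescence read-out (CellTiter-Glo, 30 min, room temp) taken in the same wells as the beta-lactamase reporter assay; ER-beta-UAS-bla HEK293T cells exposed to DMSO-dissolved compounds for 16 hr at 37C in 2% charcoal-stripped FBS medium.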

Row | SMILES | Potency [1] | Potency [2] | Potency [3] | Potency [4] | Potency [5] | Potency [6] | Potency [7] | Potency [8] | Potency [9] | Potency [10] | Potency [11] | Potency [12] | outcome [13] | Potency [14] | Potency [15] | Potency [16] | Potency [17]
1 | CCOC(=O)/C=C/C(=O)OCC | inactive | inactive | inactive | inactive | inactive | inactive | inactive | inactive | inactive | inactive | inactive | inactive | inactive |  |  |  | 
2 | CCOC(=O)c1ccc(C#Cc2ccc3c(c2)C(C)(C)CCS3)nc1 | inactive | inactive | inactive | inactive |  |  | inactive |  | inactive | inactive | inactive |  | inactive | inactive | inactive | inactive | inactive
3 | O=C1NCCN1CCO | inactive | inactive | inactive | inactive | inactive | inactive | inactive | inactive | inactive | inactive | inactive |  |  |  | inactive | inactive | inactive
4 | CCC(C)COC(=O)CC(C)C (configuration not stated) | inactive | inactive | inactive | inactive | inactive | inactive | inactive | inactive | inactive | inactive |  | inactive |  |  | inactive | inactive | 30.6 µM (active)
5 | O=C1c2ccccc2C(=O)N1CCc1noc(-c2ccc(CN3CCCCCC3)s2)n1 | 31.8 µM (active) | inactive | inactive | inactive |  | inactive | inactive | inactive | 22.3 µM (active) |  |  | inactive |  |  |  |  | 3.15 µM (active)
6 | c1csc(SSc2cccs2)c1 | inactive | inactive | inactive | inactive | inactive | 43.3 µM (active) | 43.3 µM (active) | inactive | 13.7 µM (active) |  |  |  | inactive |  | inactive |  | 13.7 µM (active)
7 | CC1=C(Br)C(=O)C(Br)=C/C1=C(/c1ccccc1S(=O)(=O)O)c1cc(Br)c(O)c(Br)c1C | inactive | 18.6 µM (active) | 18.6 µM (active) | 7.39 µM (active) | 18.6 µM (active) |  | 20.8 µM (active) | inactive |  | 18.6 µM (active) | inactive |  |  |  | inactive | inactive | inactive
8 | CC(C)=CC(=O)C=C(C)C | inactive | inactive | inactive | inactive | inactive |  | inactive |  |  | inactive | inactive | inactive |  |  | inactive | inactive | inactive
9 | CC(C)(O)c1ccc(CNC(=O)c2cccnc2Oc2ccc3nonc3c2)cc1 | inactive | inactive | inactive | inactive | inactive |  | inactive |  | 0.486 µM (active) | inactive | inactive | inactive |  |  | inactive |  | 
10 | C=CC(=O)OCC1CC2CC1C1CCC(COC(=O)C=C)C21 (configuration not stated) | inactive | inactive | inactive | inactive | inactive |  |  | inactive | 19.3 µM (active) | inactive | inactive |  | inactive |  | inactive |  | 
